Data: PubChem BioAssay AID1863 (Southern Research Specialized Biocontainment Screening …, 2009)
The whole screen tested about 300,000 compounds, of which about 480 (0.16%) were called active.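 Rule for the calls: active = inhibition over 29.93%, a cutoff 3 SD above the screen mean, later confirmed by dose response; inconclusive = inhibition over 29.93% but no dose response follow-up; inactive = inhibition at most 29.93% or unconfirmed.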 The list is a sample of the results. Measured potencies and affinities stand elsewhere.

Assay: PhoP-dependent GFP reporter repression – Salmonella Typhimurium, primary screen (AID 1863);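 note: 0% = low Mg2+ inducing control and 100% = high Mg2+ repressing control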
Conditions: S. Typhimurium PhoP-regulated promoter GFP reporter, 4 h; at 50 µM; stronger effect = higher value

inhibition, inactive:
CCc1sc(C(=O)Nc2cccnc2)cc1Br -5.61%, COc1ccc2[nH]cc(CCNC(=O)c3ccc4ccccc4n3)c2c1 -0.1%, CCC(=O)N1CCc2cc(Br)cc(S(=O)(=O)N3CCC(C(=O)NC(C)C)CC3)c21 3.79%, CNc1cc(CSC)nc(SCc2ccc(Cl)c(Cl)c2)n1 -2.03%, O=C(c1ccc2ncsc2c1)N1CCCCC1 0.96%, O=C(O)CCSc1nc2ccccc2n1Cc1ccccc1 -0.57%, NC(=O)CN(c1ccc([N+](=O)[O-])cc1)S(=O)(=O)c1ccccc1 10%, CN(C)C(=O)/C(C#N)=C\c1cc(Br)c(Sc2ccc(Cl)cc2)o1 2.32%, Cc1nc2c(C)cccn2c(=O)c1NC(=O)c1ccco1 6.47%, CCNC(=O)CN1C(=O)NC2(CCOc3ccccc32)C1=O (configuration not stated) -2.64%, CCn1cc(C(=O)N/N=C(/C)c2ccc(F)cc2)c(=O)c2cc(F)c(N3CCCC3)cc21 -8.17%, CCn1cc(C(=O)O)c(=O)c2cnc(N3CCN(C(=S)NC(=O)c4ccc(Cl)cc4)CC3)nc21 30.7%, CCn1cc(C(=O)NCc2cccc(F)c2)c(=O)c2cc(F)c(N3CCN(C(=O)c4ccco4)CC3)cc21 12.3%, CCn1cc(C(=O)O)c(=O)c2cnc(N3CCN(C(=S)NC(=O)c4ccccc4)CC3)nc21 18.2%, Cc1c(Cl)cccc1NC(=S)N1CCOCC1 -2.07%, O=C(Nc1c2c(nn1-c1cccc(Cl)c1)CS(=O)(=O)C2)C1CC1 -4.19%, CCNC(=S)Nc1ccc(-c2nc3ccccc3[nH]2)cc1 -10.4%, COc1ccc(NC(=O)c2cn3c(nc4ccccc43)c(C#N)c2C)cc1 -3.66%, CC1CCN(S(=O)(=O)c2ccc3c(c2)c(=O)c(C(=O)N2CCOCC2)cn3C)CC1 -0.29%, Cc1c(CC(=O)N[C@@H](C)C(=O)O)c(=O)oc2c(C)c3occ(-c4ccccc4)c3cc12 9.42%, C=CCN(Cc1nc(-c2ccccc2)no1)C(=O)c1ccc2c(c1)OCO2 1.88%, O=[N+]([O-])c1ccc(/C=N/NC(=S)Nc2ccccc2)o1 18.4%, O=C(/C=C/c1cccc([N+](=O)[O-])c1)NCCSCc1cccc(Cl)c1 -1.04%, CCn1cc(C(=O)O)c(=O)c2cnc(N3CCN(C(=S)NC(=O)c4ccc(F)c(F)c4)CC3)nc21 7.64%, CCCCCCCCCC(=O)N1CCN(c2cc3c(cc2F)c(=O)c(C(=O)O)cn3CC)CC1 6.32%, CCOC(=O)c1sc(N)c(C#N)c1CSc1nnc(C2CC2)n1N 0.84%, COc1cccc2c1OC[C@@H](CO)[C@H]2N(C)C(=O)Nc1ccc(Cl)cc1 -5.57%, CO[C@@]1(NC(=O)CSCC#N)C(=O)N2C(C(=O)O)=C(CSc3nnnn3C)CS[C@@H]21 2.92%, Cn1nnnc1SCC1=C(C(=O)O)N2C(=O)C(NC(=O)C3CC3c3ccccc3)C2SC1 (configuration not stated) 5.81%, COC(=O)C(C)Oc1cc(OC(C)C(=O)OC)c2c(-c3ccccc3)cc(=O)oc2c1 (configuration not stated) -1.83%, c1ccc(-c2ccccn2)nc1 1.51%, c1ccc(-c2ccc(-c3ccccn3)nn2)nc1 17.9%, C[C@H](NC(=O)C1CC(=O)N(c2ccc3c(c2)OCCO3)C1)C(=O)NC1CCCC1 (some centres not stated) -3.6%, CCN(CC)C(=O)COc1ccc(N(C)S(=O)(=O)c2ccc(NC(C)=O)cc2)cc1 -5.37%, COc1cc(-c2nc(N)n[nH]2)cc(OC)c1OC -10.2%, COc1cc(Nc2ncnc(N)n2)cc(OC)c1OC -3.05%, COc1cccc(OCCNc2cc(Cl)ccc2[N+](=O)[O-])c1 6.62%, Cc1ccc(NC(=O)C2(C)Cc3ccccc3C(=O)O2)cc1 (configuration not stated) -8.33%, O=C(CNC(=O)c1ccccc1)Nc1cccc(C(F)(F)F)c1 -8.93%, CC1CCN(CC(=O)Nc2cccc(C(=O)Nc3cccc(C(F)(F)F)c3)c2)CC1 0.24%, O=C1CCN(N=Nc2cccc(Cl)c2)N1 -4.47%, COc1ccc(N2CCN(C(=O)CN(C3CCCCC3)S(C)(=O)=O)CC2)cc1 -3.93%, O=C(O)c1ccc(CNCc2ccccc2F)cc1 0.78%, O=S(=O)(NCc1ccccc1)NCc1ccccc1F -1.32%, Cc1csc(C(=O)O)c1NC(=O)c1c(Cl)cccc1Cl -3.3%, CCn1nc(C(=O)N2CCN(Cc3ccc4c(c3)OCO4)CC2)c2ccccc2c1=O -2.79%, CCOC(=O)c1cn(CC)c2cc3c(cc2c1=O)OCO3 7.75%, CCn1ccc(=O)c2cc3c(cc21)OCO3 2.11%, CCn1cc(C(=O)N[C@H](C(=O)O)C(C)C)c(=O)c2cc3c(cc21)OCO3 25.9%, Cn1c(SCC(=O)NC2CCCCC2)nnc1-c1cc2cc(Cl)ccc2o1 5.87%, CC(C)CC(=O)NC(c1cccs1)c1ccc2cccnc2c1O (configuration not stated) 9.48%, CCC(=O)NC(c1cccs1)c1ccc2cccnc2c1O (configuration not stated) 27%, O=C1OCc2cc(NC(=O)C3CCCO3)ccc21 (configuration not stated) 13.1%, COc1ccc(Cc2nc3ccc(C(=O)N4CCC[C@H]4CO)cc3o2)cc1 -5.77%, Cc1cc2[nH]c3ccccc3c2c(C)n1 17.6%, COc1ccc2[nH]c3c(Cl)ncnc3c2c1 2%, Cc1ccc(C)c2c1[nH]c1ccccc12 -11.2%, COc1ccc2[nH]c3c(=S)nc[nH]c3c2c1 11.1%, Cc1ccc(C2(c3noc(CN(C)Cc4ccccn4)n3)CCCC2)cc1 1.51%, O=C(O)Cn1c(O)c(C2=c3ccccc3=NC2=O)sc1=O 3.25%, COc1cccc(N/C(N)=N/c2nc(C(F)(F)F)cc(C(F)(F)F)n2)c1 -1.8%, O=S1(=O)N=C(N/N=C/c2cccs2)c2ccccc21 0.95%, O=S1(=O)N=C(N/N=C/c2ccco2)c2ccccc21 11.7%, S=c1[nH]c2ccccc2n2c(=S)[nH]nc12 4.88%, O=c1[nH]c2ccccc2n2cnnc12 3.8%, C=CCn1c(SCC(=O)OCC)nc2cc(C(=O)NCc3ccco3)ccc2c1=O -4.98%, CCCn1nc(C(=O)OCC(=O)Nc2cccc(S(N)(=O)=O)c2)c2ccccc2c1=O -1.14%, Nc1[nH]nc2nc3ccccc3cc12 0.6%, Nc1c2ccccc2nc2ccccc12 20.8%, Nc1nc(-c2cccnc2)nn1C(=O)c1ccccc1Cl 0.52%, COc1ccc(-c2csc(NC(=O)COC(=O)c3ccco3)n2)cc1 5.57%, Cc1ccc(C(=O)OCC(=O)NC(=O)c2cccn2C)cc1[N+](=O)[O-] -12.8%, COCCCn1c(Cc2csc(Nc3ccc(F)cc3)n2)nnc1SCC(N)=O 0.4%, COc1ccc(/C(C)=N/NC(=O)CNC(=O)c2ccncc2)cc1 -0.07%, N=c1n(CC(=O)c2ccc([N+](=O)[O-])cc2)c2ccccc2n1Cc1ccccc1 39%, N=c1n(CC(=O)c2ccc([N+](=O)[O-])cc2)c2ccccc2n1Cc1ccc(Cl)cc1 25.9%, Cc1cc(C)n(C(=O)CNC(=O)c2ccc3c(c2)OCCO3)n1 -15.6%, CCO[C@@H]1OC(C(=O)N2CCCCCCC2)=C[C@H](c2cn(C(C)=O)c3ccccc23)[C@H]1CCCO -5.2%, COc1ccc(C)cc1-n1c(-c2ccncc2)n[nH]c1=S -9.19%, Cc1cccc(NC2=CC(=O)CC(C)(C)C2)c1C 2.2%, CC(C(=O)c1ccc(-c2ccccc2)cc1)[n+]1cccc(C(N)=O)c1 (configuration not stated) 2.06%, CC(C(=O)c1ccc(Br)cc1)[n+]1cccc(NC(=O)c2ccccc2)c1 (configuration not stated) -0.32%, O=C(C[n+]1cccc(CNC(=O)c2ccc(OC(F)F)cc2)c1)Nc1ccc(F)cc1 5.04%, O=C(C[n+]1cccc(CNC(=O)c2ccc(OC(F)F)cc2)c1)Nc1cccc(C(F)(F)F)c1 25.3%, CCOc1ccc(C(=O)NCC(=O)N2CCC3CCCCC3C2)cc1OCC (configuration not stated) 7.73%, COc1cc(-c2nnc(SCC(=O)/C(C#N)=C(\C)N)o2)cc(OC)c1OC 0.61%, CN(CCCC[C@H](CNCc1ccc(-c2ccccc2)cc1)N1C[C@H](c2ccccc2)N(CCc2ccc(Cl)c(Cl)c2)C(=O)C1=O)Cc1ccc(-c2ccccc2)cc1 8.2%, CCOc1ccc(CCN2C(=O)C(=O)N([C@H](CCCN(C)Cc3ccccc3)CNCc3ccccc3)C[C@@H]2C(C)C)cc1 12.1%, CCc1ccc(N2C(=O)Nc3ccccc3C2(O)C(=O)N2CCN(c3ccccn3)CC2)cc1 (configuration not stated) 10.3%, Cn1c(CSc2nc3ccccc3s2)nnc1SCC(=O)NCc1ccccn1 -6.01%, Cc1cc(/C=C2/C(=O)NN(c3ccccc3)C2=O)c(C)n1-c1ccc(O)cc1 -4.21%, O=C1NN(c2ccccc2)C(=O)/C1=C/c1coc2ccccc2c1=O 8.22%
